Compound activity: PubChem, National Center for Advancing Translational Sciences (NCATS)
Rows were chosen to be rich in hits. Some 2.4% of all compounds tested hit in one or more screens of this group.
D2 antagonist – D2 dopamine receptor (human) antagonism; P14416; HEK293 TREx D2 cells, calcium flux, dopamine EC80; inhibition, % at 10 µM; 340,000 compounds, 2% hits; AID 485344; in the data active means inhibition above about 30%; inactive means below that, where a call was filed
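HEK293 T-REx D2 cells, tet-induced, calcium dye no-wash. Cpd pintool add, 180 s kinetic, then EC80 DA, 180 s kinetic. Ca flux read.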
D2 PAM-1 – human D2 receptor positive allosteric modulation. DiscoveRx D2 beta-arrestin cells, luminescence, 90 min; 100% = 57 uM dopamine signal. potentiation, % (concentration not given with the values). 360,000 compounds, 0.23% hits. P14416; in the data active means potentiation above about 50%; inconclusive means mostly about 30% to 49%
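PathHunter D2 cells, attached overnight at 37 deg C, received compound in DMSO plus dopamine at EC20 (50 nM final) for 90 min at 37 deg C. Beta-arrestin recruitment was read as luminescence after 1 h with detection reagent at ambient temperature.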
D2 ag-1 – activates the human D2 dopamine receptor; P14416; HEK293 T-REx D2 cells, calcium flux agonist mode; activation, % at 2 µM; 340,000 compounds, 0.53% hits; AID 485358;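 active means activation over 3 SD above normal in the single-dose calcium agonist read, cut at about 30% in these data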
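Tetracycline-induced HEK293 T-REx cells with force-coupled D2 receptor, plated overnight at 30 C, loaded with no-wash calcium dye. After a 10 s baseline, compound was pin-added and calcium flux read kinetically for 180 s; calcium rises flagged agonists.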
D2 ag-2 – agonists of human D2 dopamine receptor (beta-arrestin) | P14416 | DiscoveRx PathHunter D2 beta-arrestin, luminescence, 90 min; 100% = 57 uM dopamine signal | AID 624465 | activation, % (no concentration beside the values) | 360,000 compounds, 0.084% hits; in the data active means activation above about 40%; inconclusive means between about 15% and that limit
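Agonist mode: compounds alone added to overnight-plated D2 PathHunter cells for 90 min at 37 C, with 57 uM final dopamine (EC100) defining full response. Beta-arrestin recruitment detected by chemiluminescent reagent, read after 1 h at ambient temperature.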
D2 PAM-2 – D2 dopamine receptor (human) potentiation | P14416 | HEK293 T-REx D2, calcium flux, EC20 dopamine potentiation | potentiation, % at 10 µM | 340,000 compounds, 0.34% hits;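 active means potentiation over 3 SD above the plate norm, cut at about 30% in these data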
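Primary screen. Calcium kinetics in induced HEK293 T-REx D2 cells: compound pre-addition 180 s, EC20 dopamine, 180 s more.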
D3 arrestin ag – D3 receptor agonism confirmed, beta-arrestin readout; shares compounds with D2 ag-1; DiscoveRx D3 beta-arrestin cells, luminescence, 90 min; Potency, µM (doses to about 76.9 µM), most hits filed as activators; 2,300 compounds, 4% hits; AID 720506; further: nearly all actives have a fitted effect of over 70% in size
Target sequence (P35462 whole entry, looked up): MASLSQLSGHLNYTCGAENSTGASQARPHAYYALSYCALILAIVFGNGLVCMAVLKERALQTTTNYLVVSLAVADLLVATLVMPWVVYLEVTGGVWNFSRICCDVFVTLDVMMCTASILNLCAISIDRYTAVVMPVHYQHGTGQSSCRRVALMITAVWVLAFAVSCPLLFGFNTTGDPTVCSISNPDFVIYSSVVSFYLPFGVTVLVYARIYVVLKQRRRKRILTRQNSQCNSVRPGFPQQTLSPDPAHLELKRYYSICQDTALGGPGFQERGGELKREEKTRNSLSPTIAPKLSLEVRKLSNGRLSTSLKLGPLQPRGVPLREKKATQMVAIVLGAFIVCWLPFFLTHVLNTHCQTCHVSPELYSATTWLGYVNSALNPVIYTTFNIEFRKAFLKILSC
D2 ag-3 – counter-screen for D3 agonists: human D2 dopamine receptor agonism. shares compounds with D2 ag-1. DiscoveRx PathHunter D2 beta-arrestin, luminescence, 90 min; response scale: percent relative to full dopamine signal. Potency, µM (titrated, usually from 76.9 µM), hits mostly activators. 2,300 compounds, 5.9% hits. AID 720507; further: nearly all actives have a fitted effect of over 70% in size
A number is an active result; 0 = inactive; ? = inconclusive; - = no result given; ! = a repeat was not active. Unless noted, the call rests on the fitted dose curve; in most records, active means well fitted activation curve with a large enough effect; inconclusive means small, poorly fitted or top-dose-only effect; inactive means flat fitted curve, though single readings scatter.

SMILES	D2 antagonist	D2 PAM-1	D2 ag-1	D2 ag-2	D2 PAM-2	D3 arrestin ag	D2 ag-3
O=C(Nc1ccc(F)cc1)N1Cc2ccccc2-n2nncc2C1	-	0	-	0	-	-	-
Cc1cccc(C)c1NC1=NCCCS1	0	0	0	0	0	-	-
c1cc(CNCCc2ccc3c(c2)OCO3)ccn1	0	0	0	0	0	?	0
CCN(CC)P(=O)(/C=C(\Cl)c1ccccc1)/C=C(\Cl)c1ccccc1	0	0	0	0	0	0	0
CCCCCc1nc2c(c(=O)c3ccccc3n2C)c(=O)n1C1CCCCCC1	45.8	0	36.3	0	0	0	0
O=C(Nc1ccc2c(c1)OCO2)c1cccn(Cc2ccc(F)cc2)c1=O	-	-	0	-	0	-	-
Cc1cccc2sc(NC(=O)c3cccn(Cc4ccccc4)c3=O)nc12	-	-	0	-	0	-	-
COC(=O)C1=C(c2ccc(-c3ccccc3)c(F)c2)C[C@@H]2CC[C@H]1N2C(=O)NCCO	0	0	0	0	0	0	0
COC(=O)C1=C(c2ccc(OC(F)(F)F)cc2)C[C@@H]2CC[C@H]1N2C(=O)NCC1CC1	0	0	0	0	0	-	-
N#C/C=C/C#N	0	0	0	0	0	0	0
COC(=O)C1=C(c2ccc(OC(F)(F)F)cc2)C[C@@H]2CC[C@H]1N2C(=O)NC1CC1	0	0	0	0	0	0	0
c1ccc(CCN2CCC(N3CCN(c4ccccc4)CC3)CC2)cc1	71.8	0	74.3	?	0	?	?
CCCNC(=O)N1[C@H]2CC[C@@H]1C(C(=O)OC)=C(c1ccc(-c3ccccc3)c(F)c1)C2	0	0	0	0	0	0	?
O=C(Cc1ccccc1)N1CCN(Cc2ccc([N+](=O)[O-])cc2)CC1	0	0	0	0	0	-	-
COc1ccc(OC)c(CCNCc2c(C(=O)O)c(C)n(Cc3ccc(F)cc3Cl)c2C)c1	-	-	0	-	0	-	-
CCC(N)Cc1c[nH]c2ccccc12 (stereo unspecified)	0	0	0	0	0	0	0
CCc1ccc(CNCCc2c[nH]c3ccccc23)cc1	0	0	0	0	0	0	0
COC(=O)C1=C(c2ccc(-c3ccccc3)c(F)c2)C[C@@H]2CC[C@H]1N2C(=O)NCCOc1ccccc1Cl	0	0	0	0	0	0	0
COC(=O)C1=C(c2ccc(OC(F)(F)F)cc2)C[C@@H]2CC[C@H]1N2C(=O)N1CCOCC1	0	0	0	0	0	0	0
COC(=O)C1=C(c2ccc(OCc3ccccc3)cc2)C[C@@H]2CC[C@H]1N2C(=O)NCc1ccc(N(C)C)cc1	0	0	0	0	0	0	0
O=P1(c2ccccc2)CC=CC1	-	0	-	0	-	-	-
O=C(COc1cccc(Cl)c1)N1CCN(CCc2ccncc2)CC1	-	-	0	-	0	-	-
COc1cc2ccc(=O)oc2c2ccoc12	0	0	0	0	0	-	-
COc1ccccc1-c1nn2c(=O)cc(CN3CCN(C(=O)COc4ccccc4Cl)CC3)nc2s1	-	-	0	-	0	-	-
CC(N)C(=O)OC(C)(C)Cc1ccc(Cl)cc1 (stereo unspecified)	0	0	0	0	0	-	-
Fc1ccc(CNCCc2ccc3c(c2)OCO3)cc1	0	0	0	0	0	-	-
CN1C[C@H](C(=O)N[C@]2(C)O[C@@]3(O)[C@@H]4CCCN4C(=O)[C@H](Cc4ccccc4)N3C2=O)CC2c3cccc4[nH]cc(c34)C[C@H]21 (stereo partly specified)	88.1!	0	81.5!	?	0	0	?
